We go through 40 compounds from PubChem BioAssay (Tox21).

Results filed as inconclusive are left out. Where a call stands in place of a potency, no number is given. The source made the active and inactive calls. The call rests on the fitted dose curve.
Potency means the concentration at half of the fitted maximal effect.

Sequence of Thyrotropin receptor (Homo sapiens) (P16473 whole entry, looked up): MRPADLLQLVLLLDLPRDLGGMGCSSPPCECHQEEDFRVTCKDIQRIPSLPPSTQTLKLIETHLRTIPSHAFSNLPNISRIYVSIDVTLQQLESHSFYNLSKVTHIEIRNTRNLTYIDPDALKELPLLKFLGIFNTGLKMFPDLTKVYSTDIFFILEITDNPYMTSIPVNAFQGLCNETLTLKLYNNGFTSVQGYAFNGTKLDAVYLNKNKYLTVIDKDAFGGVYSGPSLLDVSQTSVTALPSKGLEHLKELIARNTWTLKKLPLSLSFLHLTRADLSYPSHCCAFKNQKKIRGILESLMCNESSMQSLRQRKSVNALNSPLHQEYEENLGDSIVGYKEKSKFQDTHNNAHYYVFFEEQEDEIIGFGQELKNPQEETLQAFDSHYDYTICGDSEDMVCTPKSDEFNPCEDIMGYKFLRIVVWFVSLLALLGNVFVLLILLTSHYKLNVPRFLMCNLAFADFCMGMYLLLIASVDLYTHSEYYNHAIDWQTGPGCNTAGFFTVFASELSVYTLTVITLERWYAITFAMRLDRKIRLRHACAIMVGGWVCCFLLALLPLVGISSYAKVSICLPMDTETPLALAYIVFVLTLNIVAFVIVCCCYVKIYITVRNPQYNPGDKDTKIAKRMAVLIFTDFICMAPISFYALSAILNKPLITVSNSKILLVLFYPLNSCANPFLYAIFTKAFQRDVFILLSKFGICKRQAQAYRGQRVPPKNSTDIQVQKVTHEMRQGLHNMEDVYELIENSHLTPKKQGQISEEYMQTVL

This assay addresses Thyrotropin receptor (Homo sapiens) (UniProt P16473). The assay can be described thus: qHTS assay to identify small molecule agonists of the thyroid stimulating hormone receptor (TSHR) signaling pathway (AID 1224843). Further: nearly all actives have a fitted effect of over 45% in size. The settings on record: TSHR-HEK293 cells, cAMP HTRF, agonist mode, 30 min; series mostly up to 92.4 µM. The text has this: National Center for Advancing Translational Sciences [NCATS]
NIH Chemical Genomics Center [NCGC]
U.S. Environmental Protection Agency [EPA]
National Institutes of Environmental Health Sciences [NIEHS]
National Toxicology Program [NTP]
U.S. Food and Drug Administration [FDA]
TSHR is the receptor for thyrotropin (thyroid stimulating hormone or TSH), a member of the glycoprotein hormone family. TSH is released by the anterior pituitary gland and is the main regulator of thyroid gland growth and development. Upon binding circulating thyrotropin, a G-protein signal cascade activates adenylyl cyclase and […] cAMP concentration is increased. cAMP is a key second messenger involved extensively in cellular signal transduction pathways associated with the majority of G-protein coupled receptors (GPCRs). The activation of these GPCRs by neurotransmitters, lipids, nucleotides, peptides and hormones results in the activation or the inhibition of plasma membrane-bound adenylate cyclase through heterotrimeric G-proteins. A cell-based TSHR assay was used to screen the Tox21 10K library for compounds that can modulate TSHR in agonist mode.
Tox21 Assay Protocol Summary:
TSHR-Hek293 cells were dispensed at 800 cells/4uL/well in 1536-well white plates using a Multidrop dispenser. […] The plates were incubated at room temperature for 30 min. 2.5 ul/well of cAMP-d2 and 2.5ul/well of anti-cAMP-cryptate was added respectively into the assay plates using a Flying Reagent Dispenser. After 1 hr incubation at room temperature, the fluorescence intensity in the plates was measured using an Envision plate reader. Each test compound was measured at 15 concentrations and in triplicates.
As to `CCCOc1ccc2nc(NC(=O)OC)[nH]c2c1`, the Potency result was “inactive”.

Turning to `Cl/C(=C\n1cncn1)c1ccc(Cl)cc1Cl`, the Potency entry is “inactive”.

Take `CN(C)CCCOc1nn(Cc2ccccc2)c2ccccc12`: the Potency result was “inactive”. With `COC(=O)C(C)=O`, the Potency result was “inactive”.

With `N=C(N=C(N)N)N1CCOCC1`, the Potency entry was “inactive”. As for `Cc1c(Cn2ccnc2)c2ccccc2n1CCC(=O)O`, the entry is “inactive”; as for `CCOC(=S)SSC(=S)OCC`, “inactive”. On to `CC[C@H](C)[C@H](N)C(=O)O`, for which the Potency entry is “inactive”. On to `CC(C)(C)c1cc(CCC(=O)OCC(COC(=O)CCc2cc(C(C)(C)C)c(O)c(C(C)(C)C)c2)(COC(=O)CCc2cc(C(C)(C)C)c(O)c(C(C)(C)C)c2)COC(=O)CCc2cc(C(C)(C)C)c(O)c(C(C)(C)C)c2)cc(C(C)(C)C)c1O`, for which the Potency entry was “inactive”. In the case of `CN1CCC(=C2c3ccccc3CCc3sccc32)CC1`, the Potency entry is “inactive”.

`CNCC[C@@H](Oc1ccccc1C)c1ccccc1`: the Potency entry was “inactive”. The result for `C=CC(=O)OCCOC(=O)CCC(=O)O` reads “inactive”. The result for `CC(=O)NCCCS(=O)(=O)O` reads “inactive”. For the compound `CCOC(=O)CC(C)C`, the Potency entry is “inactive”. As for `O=c1c2ccccc2nnn1CCl`, the Potency entry is “inactive”. In the case of `NCCCOCCOCCOCCCN`, the Potency entry is “inactive”.

In the case of `c1ccc(CNCc2ccccc2)cc1`, the Potency result is “inactive”. As for `CCCCCCCCCCCCC(=O)O`, the entry is “inactive”. As for `CC1(C)CCC(C)(C)c2cc(NC(=O)c3ccc(C(=O)O)cc3)ccc21`, the entry is “inactive”; as for `CCN1CCC[C@H]1CNC(=O)c1c(OC)ccc(Br)c1OC`, “inactive”; as for `CCN(CC)CCOC(=O)C1(c2ccccc2)CCCC1`, “inactive”. The result for `CCCCCOC(=O)c1ccc(O)cc1` reads “inactive”; that for `O=C(Cl)c1ccc([N+](=O)[O-])cc1`, “inactive”; that for `O=C(O)[C@@H]1[C@H]2C[C@H]3c4[nH]c5ccccc5c4CCN3C[C@@H]2CC[C@@H]1O`, “inactive”. Turning to `Cc1occc1S`, the Potency entry is “inactive”. As for `Cc1ccc(C(=O)C(C)CN2CCCCC2)cc1` (stereo not given), the entry is “inactive”; as for `CCCCCOC(=O)COc1cc(N2C(=O)C3=C(CCCC3)C2=O)c(F)cc1Cl`, “inactive”; as for `O=C(O)C1CCC(C(=O)O)CC1` (stereo not given), “inactive”. In the case of `Oc1ccc(Cc2ccccc2)cc1`, the Potency result is “inactive”.

Regarding `CCCCCCc1ccc(N)cc1`, the Potency entry is “inactive”. As for `ClC(Cl)(Cl)c1ccc(C(Cl)(Cl)Cl)cc1`, the entry is “inactive”; as for `SC1CCCC1`, “inactive”. Turning to `CN1CCC(OC(c2ccccc2)c2ccccc2)CC1`, the Potency entry is “inactive”. As to `Oc1ccc(C(O)CNCCCCCCNCC(O)c2ccc(O)c(O)c2)cc1O` (stereo not given), the Potency was 6.68 µM (active). The result for `CC[C@H](C)[C@@H](C(=O)O)n1sc2ccccc2c1=O` reads “inactive”. On to `CC(C)CCCCCCOC(=O)c1ccc(C(=O)OCCCCCCC(C)C)c(C(=O)OCCCCCCC(C)C)c1`, for which the Potency result is “inactive”. As to `COCCOCCOCCOCCOC`, the Potency entry was “inactive”. With `Oc1ccc(O)c2c(O)cccc12`, the Potency result is “inactive”.

Consider `C=CCCCCCC`, for which the Potency entry was “inactive”. The result for `CC(=O)N(O)CCCCCNC(=O)CCC(=O)N(O)CCCCCNC(=O)CCC(=O)N(O)CCCCCN` reads “inactive”.
